This note sets out measurements from PubChem BioAssay (NCATS).

The nature of assay [1]: Quantitative High-Throughput drug screen in 47 multiple myeloma cell lines against the NCATS MIPE library collection: OPM1_PLB cell viability assay (AID 1918989). Note: nearly all actives have a fitted effect of over 40% in size. The essentials: (§1)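 500 cells/well; MIPE 4.0 drugs pin-transferred; 48 h, 37C, 5% CO2. CellTiter-Glo, 5 min RT, luminescence. Controls: DMSO 100%, media 0%.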
Assay [2] is described as follows: Quantitative High-Throughput drug screen in 47 multiple myeloma cell lines against the NCATS MIPE library collection: U266_ATCC cell viability assay (AID 1919864). Note: nearly all actives have a fitted effect of over 35% in size. The method in brief: as §1
Assay [3] is described as follows: Quantitative High-Throughput drug screen in 47 multiple myeloma cell lines against the NCATS MIPE library collection: XG6_PLB cell viability assay (AID 1919865). Note: nearly all actives have a fitted effect of over 40% in size. The method in brief:
as §1

The nature of assay [4]: Quantitative High-Throughput drug screen in 47 multiple myeloma cell lines against the NCATS MIPE library collection: XG1_PLB cell viability assay (AID 1919866). Note: nearly all actives have a fitted effect of over 35% in size. The essentials:
as §1

A short description of assay [5]: Quantitative High-Throughput drug screen in 47 multiple myeloma cell lines against the NCATS MIPE library collection: UTMC2_PLB cell viability assay (AID 1919868). Note: nearly all actives have a fitted effect of over 55% in size. The essentials:
as §1

The nature of assay [6]: Quantitative High-Throughput drug screen in 47 multiple myeloma cell lines against the NCATS MIPE library collection: PCM6_Riken cell viability assay (AID 1919870). Note: nearly all actives have a fitted effect of over 30% in size. The method in brief:
as §1

Assay [7] is described as follows: Quantitative High-Throughput drug screen in 47 multiple myeloma cell lines against the NCATS MIPE library collection: PE2_PLB cell viability assay (AID 1919869). Note: nearly all actives have a fitted effect of over 35% in size. The method in brief:
as §1

Assay [8] can be described thus: Quantitative High-Throughput drug screen in 47 multiple myeloma cell lines against the NCATS MIPE library collection: RPMI8226_ATCC cell viability assay (AID 1919871). Note: nearly all actives have a fitted effect of over 30% in size. The essentials:
as §1

Assay [9] is described as follows: Quantitative High-Throughput drug screen in 47 multiple myeloma cell lines against the NCATS MIPE library collection: SKMM1_PLB cell viability assay (AID 1919863). For viability: series mostly up to about 46 µM. Note: nearly all actives have a fitted effect of over 35% in size. As to conditions: SKMM1 myeloma viability, CellTiter-Glo ATP, 48 h; viability: hits give low values. The essentials:
as §1
(ATP-based viability assays read luminescence as a measure of living cells.)

The nature of assay [10]: Quantitative High-Throughput drug screen in 47 multiple myeloma cell lines against the NCATS MIPE library collection: VP6_DJ cell viability assay (AID 1919867). Note: nearly all actives have a fitted effect of over 40% in size. The method in brief: as §1

Inconclusive results are not listed. A number with no mark means an inactive call. Activity calls are given as the source filed them. Calls come from the whole dose curve; as a rule, active = well fitted cell-killing curve with a large enough effect; inconclusive = small, poorly fitted or top-dose-only effect, or effect the other way; inactive = no such curve, though single readings can be large or run the other way.
Potency is the fitted concentration of half-maximal effect.

For `CC[C@H](NC(C)C)[C@H](O)c1ccc(O)c2[nH]c(=O)ccc12`, the Potency result in assay [1], in [2], in [3], in assay [4], in assay [5] and in assay [6] was “inactive” in each case.
Turning to `Cn1nnc2c(C(N)=O)ncn2c1=O`, the Potency entry in [1], in assay [3], in assay [4], in assay [7], in assay [6] and in assay [8] was “inactive” in each case.
As to `NC(=O)c1cccc(N)c1`, the Potency result in [1], in [7], in assay [6] and in [8] was “inactive” in each case. The viability (as a rule, a read-out of living cells in per cent, often relative to untreated cells) in [9] is 132%.
As for `Nc1ccc(S(=O)(=O)Nc2ccccn2)cc1`, the Potency result in assay [1], in [3], in [10], in [7] and in [6] was “inactive” throughout.
On to `OCc1ccc(-c2nn(Cc3ccccc3)c3ccccc23)o1`, for which the Potency in assay [1] is 18.7 µM (active); in assay [9], 5.9 µM (active); in [8], 4.18 µM (active). The Potency result in assay [7] and in assay [6] was “inactive” throughout.
With `Cn1c(=O)c2c(ncn2CC(O)CO)n(C)c1=O` (configuration not stated), the Potency entry in [1], in assay [3], in assay [7], in assay [6] and in assay [8] was “inactive” in each case.
As for `COC(c1ccccc1)(c1ccccc1)[C@H](Oc1nc(C)cc(C)n1)C(=O)O`, the Potency entry in assay [1], in assay [3], in [4], in assay [5], in assay [7] and in assay [6] was “inactive” throughout. In addition, the Potency entry in assay [8] is “inactive”.
For the compound `CNCC[C@H](Oc1cccc2ccccc12)c1cccs1`, the Potency in [1] was 8.33 µM (active); in assay [3] it was 0.59 µM (active); in assay [5], 2.64 µM (active); in assay [7], 4.18 µM (active); in [6], 3.72 µM (active); in [8], 23.5 µM (active).
In the case of `CCn1cc(C(=O)O)c(=O)c2cc(F)c(N3CCNCC3)nc21`, the Potency result in assay [1], in assay [3], in [5], in assay [6] and in [8] was “inactive” each time. Further, the viability in assay [9] is 102%.
With `COC(=O)Nc1nc2ccc(Sc3ccccc3)cc2[nH]1`, the Potency in assay [1] is 1.66 µM (active); in assay [9] it was 3.32 µM (active); in assay [5], 2.09 µM (active); in assay [7], 1.18 µM (active); in assay [8] it was 5.26 µM (active).
Regarding `NCCCC(O)(P(=O)(O)O)P(=O)(O)O`, the Potency entry in assay [1], in [4], in [7] and in assay [8] was “inactive” in each case. Also, in [9], the viability was 137%. Also, the Potency in assay [6] was 9.35 µM (active).
With `CC(C)(C#N)c1cc(Cn2cncn2)cc(C(C)(C)C#N)c1`, the Potency entry in [1], in [3], in assay [4], in [7], in assay [6] and in assay [8] was “inactive” throughout.
With `CCOC(=O)[C@H](CCc1ccccc1)N[C@H]1CCc2ccccc2N(CC(=O)O)C1=O`, the Potency in [1] is 16.6 µM (active); in [3], 14.8 µM (active); in assay [4] it was 18.7 µM (active); in [10], 18.7 µM (active); in assay [5], 29.6 µM (active); in assay [7], 20.9 µM (active). For the same compound, the Potency in [6] was 20.9 µM (active); in assay [8], 18.7 µM (active).
`N[C@@H](C(=O)N[C@@H]1C(=O)N2C(C(=O)O)=C(Cl)CS[C@H]12)c1ccccc1`: the Potency result in assay [1], in assay [3], in [5], in assay [7], in [6] and in assay [8] was “inactive” in each case. Further, the viability in assay [9] is 123%.
Consider `O=P(O)(O)C(O)(Cc1cccnc1)P(=O)(O)O`, for which the Potency result in assay [1], in assay [3], in assay [4], in assay [10], in assay [5] and in [7] was “inactive” each time. The Potency entry in assay [6] was “inactive”.
As for `Cc1nnc(NS(=O)(=O)c2ccc(N)cc2)s1`, the Potency in [1] was 14.8 µM (active); in [3], 1.87 µM (active); in [6], 1.18 µM (active). Further, the Potency entry in [7] was “inactive”.
For the compound `C#CCN[C@@H]1CCc2ccccc21`, the Potency result in assay [1], in assay [2] and in assay [7] was “inactive” in each case. The Potency in assay [8] was 9.35 µM (active).
Take `Cc1ncc([N+](=O)[O-])n1CCO`: the Potency result in assay [1], in assay [3], in [10] and in assay [6] was “inactive” each time.
`COCCCOc1cc(C[C@@H](C[C@H](N)[C@@H](O)C[C@H](C(=O)NCC(C)(C)C(N)=O)C(C)C)C(C)C)ccc1OC`: the Potency entry in [1], in assay [3], in assay [4], in [7] and in [8] was “inactive” throughout.
Regarding `CCCc1cc(C(N)=S)ccn1`, the Potency entry in assay [1], in assay [3], in assay [4], in assay [7], in assay [6] and in [8] was “inactive” throughout.
For the compound `O=C(O)c1cc(=O)[nH]c(=O)[nH]1`, the Potency result in assay [1], in [3], in assay [10], in assay [7], in assay [6] and in assay [8] was “inactive” in each case. For the same compound, the viability in assay [9] is 112%.
In the case of `NS(=O)(=O)c1cc2c(cc1Cl)NC(C(Cl)Cl)NS2(=O)=O` (configuration not stated), the Potency entry in assay [1], in assay [3], in assay [10], in assay [7] and in assay [8] was “inactive” each time. Moreover, in [9], the viability is 112%.
Turning to `Nc1nc(=S)c2[nH]cnc2[nH]1`, the Potency in assay [1] is 1.18 µM (active); in [9], 5.9 µM (active); in assay [3] it was 1.05 µM (active); in [5], 5.9 µM (active); in assay [7], 1.66 µM (active); in [6], 7.43 µM (active). Further, in [8], the Potency is 4.69 µM (active).
In the case of `COc1nc(N)nc2c1ncn2[C@@H]1O[C@H](CO)[C@@H](O)[C@@H]1O`, the Potency result in assay [1], in assay [3], in assay [7], in assay [6] and in [8] was “inactive” in each case. For the same compound, the viability in [9] is 124%.
With `Cc1cccc(Nc2ccncc2S(=O)(=O)NC(=O)NC(C)C)c1`, the Potency result in assay [1], in assay [2], in assay [3], in assay [5] and in assay [7] was “inactive” throughout. Besides, the Potency in assay [10] is 7.43 µM (active).
On to `O=c1cc(O)c(Cl)c[nH]1`, for which the Potency result in assay [1], in [7] and in assay [8] was “inactive” in each case. Also, the Potency in [2] is 5.9 µM (active); in assay [3], 1.87 µM (active); in [10] it was 0.132 µM (active); in assay [6] it was 2.96 µM (active).
